Screening results deposited in PubChem by several laboratories.
Only some compounds are listed: those with a hit (about 5.3% of all), similar ones and a draw of the others.
ALR H2O2 inh = human ALR oxidase inhibition via reduced H2O2. purified ALR, DTT oxidation, H2O2 HRP-luminol luminescence. inhibition, % (concentration not given with the values). hit rate 3.8% among 290,000. AID 485317;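 active = mean replicate inhibition above about 79%, with every replicate also reaching it, limit read from the data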
Target sequence (P55789 whole entry, looked up): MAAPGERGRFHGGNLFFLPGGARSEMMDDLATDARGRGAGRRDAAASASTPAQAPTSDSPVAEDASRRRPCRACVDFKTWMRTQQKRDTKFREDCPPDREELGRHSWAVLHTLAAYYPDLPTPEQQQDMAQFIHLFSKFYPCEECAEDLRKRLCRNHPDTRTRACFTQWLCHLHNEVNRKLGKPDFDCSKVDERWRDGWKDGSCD
PfM18AAP inh = PfM18AAP enzyme inhibition. recombinant PfM18AAP, H-Glu-NHMec fluorogenic cleavage. AID 1822. hit rate 1.2% among 290,000. inhibition, % at 7.35 µM;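 active = inhibition above the campaign mean inhibition over all tested compounds plus 3 SD, cut at about 28% in these data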;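 also: 0% = plate median of test compound wells and 100% = 2 mM ZnCl2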
HIF act = HIF pathway transcriptional activation | activation, % at 7.5 µM (by protocol) | hit rate 0.32% among 300,000 | U2OS HRE-luciferase reporter, luminescence; normalized: DMSO 0%, desferrioxamine 100% | AID 1910;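 active = mean activation of at least 10% of the iron chelator positive control signal, with at least half of replicates also reaching 10%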
SUMO Mot1 rescue = blocks SUMOylation pathway, rescuing yeast Mot1-301 growth. S. cerevisiae Mot1-301 growth rescue, ATP luminescence, 38.5C; percent above DMSO median, 100 means doubled. growth rescue, % at 18.8 µM. hit rate 1% among 320,000;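 active = every valid replicate shows activation above 250% relative to neutral control wells; inactive = the rest, any valid replicate at or below 250%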;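 also: OY570 slx delta 5 strain wells were the positive control but not used for scaling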
Active calls of the source: *; i = inactive; ? = inconclusive; nt = not tested or not shown.

SMILES	ALR H2O2 inh	PfM18AAP inh	HIF act	SUMO Mot1 rescue
COc1ccccc1NCCC(=O)OCC(=O)Nc1cc([N+](=O)[O-])ccc1F	92.8*	nt	nt	38.7
O=C(CNS(=O)(=O)c1ccccc1)N/N=C\c1ccc(Cl)cc1	nt	3.6	0.3	-1.7
Cc1nnc(SCC(=O)Nc2sc3c(c2C(N)=O)CCCC3)[nH]c1=O	-3.4	29.4*	0.2	-30.5
CC(=O)NCCSc1ccc(S(=O)(=O)N2CCCC2)cn1	0.2	nt	nt	30.5
CCc1ccc(OCCCC(=O)Nc2ccc(S(=O)(=O)Nc3cc(C)nc(C)n3)cc2)cc1	3.1	2.1	-0.5	-5.5
COCc1[nH][nH]c(=O)c1C=Nc1ccc(Oc2ccccc2)cc1	98.7*	3.9	-1.9	36.6
Fc1cccc(/C=N/Nc2ncnc3nc[nH]c23)c1	-2.0	29.7*	2.6	-14.9
O=C(C1=C(O)C(=O)N(CCCN2CCOCC2)C1c1ccc(Cl)cc1)c1cc2ccccc2o1 (configuration not stated)	92.0*	14.7	0.0	7.5
COc1ccc(NC2CCCN(C(=O)CCN3CCCC3=O)C2)cc1OC (configuration not stated)	98.9*	11.4	-0.3	-18.1
Cc1oc(-c2ccccc2Cl)nc1CS(=O)CC(=O)NCc1ccccc1Cl (configuration not stated)	98.8*	4.9	-0.3	-7.1
O=C(Nc1cccc(S(=O)(=O)Nc2ccccc2F)c1)c1ccc2ccccc2n1	1.0	30.2*	-1.1	32.7
CCN(CC)S(=O)(=O)c1ccc(NC(=O)c2c(-c3ccccc3)noc2C)cc1	93.2*	6.4	nt	0.7
Cc1ccc(-c2nc(Nc3cccc(C)c3)sc2CC(=O)O)cc1	98.4*	13.7	4.6	-6.8
Cc1cc(=O)oc2cc(OCC(=O)Nc3ccccc3C(N)=O)c(Cl)cc12	-2.3	-1.5	0.2	3.9
CC1(C)CC(=O)c2cnn(-c3nc4ccccc4[nH]3)c2C1	93.7*	-2.1	0.3	-3.4
CCOc1ccc2nc(SC3CC(=O)N(c4ccc(OC)cc4OC)C3=O)sc2c1 (configuration not stated)	-4.8	-18.5	0.1	26.3
COc1ccc(S(=O)(=O)N2CCN(CC(=O)NC3CCCC3)CC2)cc1	-6.1	-0.5	3.4	-12.8
O=C(CSc1ccccc1)Nc1ccc(N2CCN(c3ccccc3)CC2)c(F)c1	99.7*	4.0	0.0	-17.3
NC(=O)c1ccc(NC(=O)COC(=O)CC23CC4CC(CC(Br)(C4)C2)C3)cc1	nt	nt	nt	-11.6
N#C/C(=C\c1c[nH]c2ccccc12)C(=O)NC1CCCC1	96.3*	13.0	1.2	34.5
CC(Sc1nc(N)cc(=O)[nH]1)C(=O)Nc1nc2c(s1)CCCC2 (configuration not stated)	12.3	5.5	-3.5	-3.9
Cc1oc(-c2ccccc2F)nc1CSCC(=O)NCc1ccc2c(c1)OCO2	97.9*	5.4	0.6	-4.4
COc1cc(C(=O)N/N=C/c2coc3ccccc3c2=O)cc(OC)c1OC	52.5	29.7*	1.1	12.9
O=C(Nc1ccccc1N1CCCC1)c1ccc(N2CCCC2=O)cc1	99.4*	nt	1.1	-3.3
O=C(NCc1cccnc1)c1ccc2c(c1)N(Cc1ccccc1)CCS2	92.4*	30.1*	0.2	-1.7
SMILES	ALR H2O2 inh	PfM18AAP inh	HIF act	SUMO Mot1 rescue
CCCCC(=O)NC(c1ccc(C(C)C)cc1)c1ccc2cccnc2c1O (configuration not stated)	2.2	-0.4	103.1*	-9.3
CC(C)=NNc1nc(-c2ccc(N3C(=O)CCC3=O)cc2)cs1	98.6*	28.2*	0.4	0.4
Cn1c(SCC(=O)Nc2cc(C(C)(C)C)nn2-c2ccccc2)nc2ccccc21	-26.6	1.0	-0.8	52.5
FC(F)(F)c1ccc2c(c1)N1CCCC1CN2 (configuration not stated)	34.2	1.9	-0.5	-19.6
NNC(=S)Nc1cccc(-c2n[nH]c(=S)o2)c1	98.0*	9.8	-0.6	-6.2
C[C@H](CO)N1C[C@H](C)[C@@H](CN(C)C(=O)Nc2ccc(F)cc2)Oc2ccc(NS(C)(=O)=O)cc2C1=O	-1.9	nt	nt	-19.4
Cc1cccnc1NC(=O)c1ccc2c(c1)OCCO2	-21.6	nt	1.5	8.2
CS/C(=N\S(=O)(=O)c1cccs1)NC(=O)CSc1nc2ccccc2s1	98.3*	-68.0	0.3	-17.5
COc1ccc(OCC(=O)Sc2ccc(C)cc2)cc1	98.2*	-4.2	0.0	10.5
CCOc1ccc(NC(=O)c2nn(-c3ccc(OC)cc3OC)c(=O)c3ccccc23)cc1	-3.5	0.3	-0.1	-1.2
CC(C)Nc1ncnc2c1cnn2-c1ccccc1	nt	-6.8	0.2	35.3
Cc1ccc(/C=N/NC(=O)c2ccco2)cc1	1.5	-9.1	1.9	71.7
CCCCc1nc2cc(C(=O)N3CCCCC3CCNC(C)=O)ccc2o1 (configuration not stated)	4.5	-2.4	1.5	315.4
COc1ccccc1N1CCN(C(=O)C2CCC(CNS(=O)(=O)c3ccc(NC(C)=O)cc3)CC2)CC1 (configuration not stated)	9.3	-5.7	-5.5	15.4
COc1cccc(N2CCN(C(=O)c3ccc(CS(=O)c4ccc(C)cc4)o3)CC2)c1 (configuration not stated)	48.2	3.6	-0.5	4.9
CC(=O)Nc1ccc(N=Cc2ccc[nH]2)cc1	98.1*	-15.3	0.3	-9.1
Cc1ccnc(NC(=O)Cc2ccc([N+](=O)[O-])cc2)c1	-0.2	3.7	3.5	363.6*
CCOC(=O)c1ccc2[nH]c(C)c(C)c2c1	97.6*	-1.8	-4.3	-8.7
COC(=O)\C(C(C)=O)=C(/C=C/C=C/C=C/N(C)C)N(C)C	nt	2.0	-0.5	15.0
Cc1cc(NC(=O)COc2ccc3ccccc3c2Br)no1	-16.1	nt	nt	8.0
O=C1CCC(=O)N1CNc1ccc(Oc2ccccc2)cc1	98.4*	-1.2	0.2	10.2
Cc1cc(N)nc(C)c1C#N	-14.6	0.8	0.2	4.9
Cc1cc2ncn(CC3CC3(Cl)Cl)c2cc1C (configuration not stated)	-0.6	-0.7	0.5	5.0
COc1ccc(/C=N/NC(=S)Nc2cccc(C(=O)O)c2)cc1OC	nt	24.6	-0.2	22.2
CC(=O)NC(c1cc(Cl)c2cccnc2c1O)C(C)C (configuration not stated)	?	nt	nt	-15.4
CCCc1cc(=O)oc2c3c(cc(OCC(=O)NCCCn4ccnc4)c12)OC(C)(C)CC3	-46.7	3.5	0.1	411.6*
Fc1ccc(SCCc2ccncc2)cc1	-3.0	-2.6	0.4	114.8
CCOC(=O)c1sc(NC(=O)CSc2nccn2C)nc1C	98.0*	-8.4	2.8	-3.0
